# In all, about 4,400 compounds went through this assay and about 390 (8.9%) showed an effect of 50% or more. What follows is part of a selection rich in strong results, with near analogues and random picks from the rest.
# Test system: Trypanosoma brucei
# Test: DNDI: Inhibition of Human African Trypanosomiasis, SBRI 427, in vitro at 2 ug.mL-1
# Format: functional
row,SMILES,% inhibition
1,COc1ccc(NCc2coc(-c3cccc(OC)c3)n2)cc1,8%
2,c1csc(-c2nc(CN3CCCCCCC3)co2)c1,3%
3,CN(Cc1coc(-c2ccc(O)cc2)n1)C(c1ccccc1)c1ccccc1,-30%
4,CCOc1ccccc1CN/C(=N\O)c1cccnc1OCc1cccc(F)c1,72%
5,Clc1ccccc1-c1nc(CN2CC=CCC2)co1,14%
6,O/N=C(\NCc1ccccn1)c1ccnc(Oc2cccc(F)c2)c1,-2%
7,CCC(C)(C)N/C(=N\O)c1ccc(C)nc1Oc1ccc(Cl)cc1,-12%
8,COc1ccc(N2CCN(Cc3coc(-c4ccccc4Cl)n3)CC2)cc1,-8%
9,COc1ccc(CNCc2coc(-c3cccs3)n2)cc1OC,-8%
10,Fc1cccc(-c2nc(CNCc3cccc4ccccc34)co2)c1,17%
11,CSc1ccccc1Oc1ncccc1/C(=N/O)N1CCCCC1,8%
12,c1ccc(-c2nc(CN3CCN(C4CCCCC4)CC3)co2)cc1,-4%
13,CSc1ccc(Oc2ccc(/C(=N/O)NCc3ccccc3C)cn2)cc1,-7%
14,O/N=C(\NC1CCCCC1)c1ccc(Oc2ccc(Cl)cc2)nc1,93%
15,Cc1cccc(Oc2nc(C)ccc2/C(=N/O)N2Cc3ccccc3C2)c1,3%
16,CSc1ccc(Oc2nc(C)ccc2/C(=N/O)NC2CCCC2)cc1C,88%
17,Cc1ccc(/C(=N/O)N(C)Cc2ccco2)c(Oc2cccc(F)c2)n1,22%
18,Cc1cc(C)cc(Oc2ccc(/C(=N/O)NC3CCC3)cn2)c1,99%
19,CCOc1ccccc1CN/C(=N\O)c1cccnc1Oc1ccc(C)c2c1CCC2,100%
20,CC(NCc1coc(-c2ccc(C(F)(F)F)cc2)n1)C1CCCCC1 (stereo not drawn),7%
21,Brc1ccccc1-c1nc(CNC2CCCCCC2)co1,-20%
22,Cc1ccc(/C(N)=N/O)c(Oc2ccc(C(C)C)cc2)n1,31%
23,COc1ccc(CN/C(=N\O)c2ccc(Oc3cc(C)cc(C(C)C)c3)nc2)cc1,28%

row,SMILES,% inhibition
1,C=CCc1ccc(Oc2nc(C)ccc2/C(=N/O)N2CCSCC2)c(OC)c1,48%
2,CCOc1cccc(-c2nc(CN3CCCCC3)co2)c1,-5%
3,Cc1ccccc1CN/C(=N\O)c1cccnc1Oc1cc(Cl)ccc1Cl,99%
4,Fc1ccc(-c2nc(CN3CCN(c4cccc(Cl)c4)CC3)co2)cc1,-16%
5,O/N=C(\NCC1CCCO1)c1ccc(Oc2ccc3oc4ccccc4c3c2)nc1 (stereo not drawn),-8%
6,Oc1ccc(-c2nc(CNCc3ccccc3)co2)cc1,1%
7,O/N=C(\NC1CCCC1)c1cccnc1Oc1ccccc1F,96%
8,Clc1ccc(-c2nc(CNCCN3CCCC3)co2)c(Cl)c1,-4%
9,COCC(C)N/C(=N\O)c1ccc(C)nc1OCc1ccccc1C (stereo not drawn),8%
10,CCC(C)(C)N/C(=N\O)c1ccc(C)nc1Oc1cccc(F)c1,13%
11,c1csc(-c2nc(CNCCN3CCOCC3)co2)c1,-8%
12,CCOc1ccc(-c2nc(CN3CCN(c4cccc(Cl)c4)CC3)co2)cc1,-2%
13,C[C@H]1C(NCc2coc(-c3cccc4ccccc34)n2)C[C@@H]2C[C@H]1C2(C)C (stereo partly drawn),85%
14,c1coc(-c2nc(CN3CCN(Cc4ccc5c(c4)OCO5)CC3)co2)c1,-2%
15,Cc1cn(Cc2coc(-c3ccc(F)cc3)n2)cn1,9%
16,Brc1ccc(-c2nc(CN3CCCC3)co2)cc1,1%
17,Fc1ccc(-c2nc(CN3CCN(c4ccc(F)cc4)CC3)co2)cc1,52%
18,Cc1cccc(Oc2ccc(/C(=N/O)NC3CC(C)CC(C)(C)C3)cn2)c1 (stereo not drawn),47%
19,CN(Cc1coc(-c2ccc(Br)cc2)n1)Cc1ccco1,29%
20,O/N=C(\NCc1ccncc1)c1cccnc1Oc1ccc(F)cc1,2%
21,Cc1ccc(/C(=N/O)NCC(C)(C)C)c(Oc2cccc(F)c2)n1,99%
22,O/N=C(\NCC1CCCCC1)c1ccc(Oc2ccc(-n3ccnc3)cc2)nc1,78%
23,O/N=C(\NCc1cccnc1)c1ccc(Oc2cc(Cl)ccc2Cl)nc1,8%

row,SMILES,% inhibition
1,COc1ccc(-c2nc(CN(Cc3ccccn3)Cc3ccccn3)co2)cc1,46%
2,Cc1ccc2cccc(Oc3ccc(/C(=N/O)n4cccn4)cn3)c2n1,4%
3,CC(C)c1cccc(Oc2cc(/C(=N/O)N3CCC=N3)ccn2)c1,53%
4,COc1ccccc1CN/C(=N\O)c1ccc(C)nc1Oc1ccc(Cl)cc1,3%
5,Cc1ccc(-c2nc(CNC[C@@H]3CC[C@H]4C[C@@H]3C4(C)C)co2)cc1,99%
6,CN(C)CCNCc1coc(-c2cccc3ccccc23)n1,22%
7,COc1ccc(NCc2coc(-c3ccc(F)cc3)n2)cc1,-3%
8,Cc1ccc(-c2nc(CN3CCC(N4CCCC4)CC3)co2)cc1,60%
9,O/N=C(/c1cccnc1Oc1ccc(F)c(Cl)c1)N1CCN(c2ccc(F)cc2)CC1,-10%
10,Cc1cc(Oc2ccc(/C(=N/O)N3CCCCCC3)cn2)cc(C(C)C)c1,21%
11,Clc1ccc(-c2nc(CNCCCN3CCOCC3)co2)c(Cl)c1,23%
12,Cc1ccc(/C(=N/O)N(C)Cc2ccco2)c(Oc2cccnc2)n1,13%
13,COc1ccc(Oc2nc(C)ccc2/C(=N/O)NCC2CC2)cc1,24%
14,CSc1ccc(Oc2cc(/C(=N/O)NCc3c(F)cccc3F)ccn2)cc1,19%
15,COc1cc(-c2nc(CNC(C)c3cccc4ccccc34)co2)cc(OC)c1OC (stereo not drawn),-4%
16,N#CCCN(Cc1coc(-c2ccc(F)cc2)n1)c1ccccc1,-10%
17,FC(F)(F)c1ccc(-c2nc(Cn3ccnc3)co2)cc1,-3%
18,O/N=C(\NCC1CCCO1)c1ccc(Oc2ccc(-n3ccnc3)cc2)nc1 (stereo not drawn),32%
19,CCN(Cc1ccccc1)Cc1coc(-c2cccc(F)c2)n1,14%
20,Cc1ccc(Oc2ncccc2/C(=N/O)NCc2ccccc2)c2c1CCC2,99%
21,Cc1ccc(/C(=N/O)NC(C)C)c(Oc2ccc(F)c(F)c2)n1,4%
22,COc1cccc(Oc2ccc(/C(=N/O)N3CCSC3)cn2)c1,6%

# — ChEMBL document CHEMBL1857833, “Screening and optimization of specific chemical series against human African Trypanosomiasis (HAT)”
